From paper PMC12864922, “TDP-43 directly inhibits mRNA accumulation in neurites through modulation of mRNA stability”
Whole data set: some 9,900 sequences, median “r (bound/input frequency ratio)” near 0.7, cut for the highest 2% near 6.5. The sample as a whole holds a higher share of the highest values than the screen did.

B1: ENSMUSG00000043670.63|Diras1 (ssRNA)
RNA: GGGAGUUCUACAGUCCGACGAUCGCUUCGAUAUCCGCAUGCUAAGACCUCUCCCUCUAUAUCUCUUUGCUCCCCCACCCCCAUUCUAUCUGCACCCCACAACCACACACUGGAGGUUUGAUCCCUGUGGAUCUGAAAACAGGGACCUGGCUAAGGAACUGCUCAUCCCAGUCAGGCCCAGAGAGGUUACCUUGCCUCUCCAUCUCUGUCCCUGUGUGCCCAGCCAUGCCCACUGUCCCUGUCCCUCACAUUCUAUCACUGUGACCUCUGGGGAGUGCCCAUUGACCUCAUCUUCCUUCACUAACUCUUGCGGUCGCACUAGUGUGGAAUUCUCGGGUGUCAAGG
B2: ENSMUSG00000058297.300|Spock2 (ssRNA)
RNA: GGGAGUUCUACAGUCCGACGAUCGCUUCGAUAUCCGCAUGCUAAGGGCCACCCUGAUGCCCAGGAAGAGUGAGGGCAGCCCCCUGUGUGGUGGAAGAGGCUGGGCAGCUAGCUACUGGGGACCUUGUGCUGAGGCUUCCAGGACAAAGCCCCAGUCUGGCUCUCCCCCAGCCUCUCAGGGGCACUGGCUGGUCACAUCCACUGAGUAUUGAUCGGUUGGACUUUAGGGAAGAGCCUCCUCCUUCCCAUUCCUUUCUGCCACCCUGGAAUGGCCACCUUAAUCGUCAUCUCCUCGGGGGGAAUACUCUUGCGGUCGCACUAGUGUGGAAUUCUCGGGUGUCAAGG
B3: ENSMUSG00000031028.551|Tub (ssRNA)
RNA: GGGAGUUCUACAGUCCGACGAUCGCUUCGAUAUCCGCAUGCUACCUGGUUUCCCUUCUCAGCAGUCCUGGCCUCCCCUUCUCUGUAUUCCUUGCCCCAGCUACGAUAUCCUCAUGGGAUUUCAGGAUGCCAGGUGCCAUCAAAGCAUGCUUUUUUGUGGUGCCUAGCACUGUGACUGGGGCCCAACUGCCCUGCAGAGUUGGGACCUUGCACUGCCCUAGACCCUGGCUUUAGAUCUGCUUCAGUCUCCAGAACAGGCUAUGGGAUAGAUUUUUCUUUCAGUUUAUGGCCACCUGCCCAAAUUCUCUUGCGGUCGCACUAGUGUGGAAUUCUCGGGUGUCAAGG
B4: ENSMUSG00000028439.8|Fam219a|14:18;220:226 (ssRNA)
RNA: GGGAGUUCUACAGUCCGACGAUCGCUUCGAUAUCCGCAUGCUAAACCCCACCUGCAACACAUGUCAGGCCACUUCCUCCACCGCCUGCCACAUUCAGUAGUGGGCGGGGUCGCCGCGGUGCACGGGGCGCUGACCUGGGCCCGGUGGGAUGCAGCAGGAGAGACCCCUACCCUGCUGGUCCACUGGUCCCCAGCCCCGCGCCUCUUAGAGCCGCCAACCUCGUAACAGUCAUUGCUUCCUCCUAUGGUAGGACGUGUACCUCACACACAUCAAGGAGCCGGAGAAACCAAAACCGGGUCUGUCCUCUUGCGGUCGCACUAGUGUGGAAUUCUCGGGUGUCAAGG

Molecular target: TDP-43 (Homo sapiens, UniProt Q13148 1-414)
Sequence (Q13148 whole entry): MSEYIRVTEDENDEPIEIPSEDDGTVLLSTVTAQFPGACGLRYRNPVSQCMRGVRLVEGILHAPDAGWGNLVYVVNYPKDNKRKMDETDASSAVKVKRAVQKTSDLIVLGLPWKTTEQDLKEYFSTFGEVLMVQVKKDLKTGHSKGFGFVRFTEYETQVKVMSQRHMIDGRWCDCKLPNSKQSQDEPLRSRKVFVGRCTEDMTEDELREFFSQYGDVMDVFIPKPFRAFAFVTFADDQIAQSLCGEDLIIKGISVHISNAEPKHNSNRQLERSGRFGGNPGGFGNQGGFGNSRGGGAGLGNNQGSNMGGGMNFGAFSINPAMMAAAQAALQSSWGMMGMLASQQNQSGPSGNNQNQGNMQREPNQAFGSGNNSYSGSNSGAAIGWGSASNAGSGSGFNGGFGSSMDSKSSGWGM
Assay: RNA Bind-n-Seq with designed 260-mer pool; 25 mM Tris-HCl, 150 mM KCl, 3 mM MgCl2, BSA (printed 500 mg/mL), 20 units/mL SUPERase IN; pH not stated; 500 nM RNA pool, 1 h, 4 C; TDP-43 5, 50, 500 nM; high values mean tight binding
Details: protein: recombinant; tags: SBP (GST cleaved off with PreScission; pGEX-GST-SBP)
In short: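 Binding (R) is the ratio of each oligo's mapped-read-normalized abundance in the bound fraction to its abundance in the input. To obtain it, SBP-tagged recombinant TDP-43 (5, 50 or 500 nM) on streptavidin beads was incubated with 500 nM of an in vitro-transcribed 260-nt 3′ UTR oligo pool for 1 h at 4 °C in 25 mM Tris-HCl, 150 mM KCl, 3 mM MgCl2, BSA and SUPERase IN. The RNA retained after washing was released with biotin, then reverse transcribed, amplified by PCR and sequenced.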

Binder | binding signal
B1 | 2.02 R (bound/input frequency ratio)
B2 | 0.798 R (bound/input frequency ratio)
B3 | 0.798 R (bound/input frequency ratio)
B4 | 0.367 R (bound/input frequency ratio)
